# Measured values published in PubChem BioAssay (EPA / NIEHS).
# Activity calls are given as the source filed them. How the source made its calls: active means hit-call score of the fitted dose curve at least 0.9, where 1 is the maximum; inactive means score below 0.9.
# Read-out: NAD(P)H dehydrogenase [quinone] 1 (NQO1), NQO1 (gene 1728)
# Assay: LTEA_HepaRG_NQO1: Life Technologies and Expression Analysis (LTEA) Assay for NAD(P)H dehydrogenase [quinone] 1 (NQO1) using HepaRG (AID 2283526)
# Details: mRNA level, 48 h; actives raise or lower the signal
# Procedure: LTEA_HepaRG is a cell based, multiplexed-readout assay that uses HepaRG, a human liver cell line, with measurements taken at 48 hours after chemical dosing on a 96-well plate.LTEA_HepaRG_NQO1 is one of 102 assay component(s) measured in the LTEA HepaRG cell culture assay. It is a marker of Diseases associated with NQO1 include Tardive Dyskinesia and Childhood Leukemia.Data from the assay component LTEA_HepaRG_NQO1 was analyzed into 1 endpoint. This assay endpoint, LTEA_HepaRG_NQO1, was analyzed with bidirectional fitting relative to DMSO as the negative control and baseline of activity. Using a type of inducible reporter, measures of mRNA induction for gain or loss-of-signal activity can be used to understand regulation of transcription factor activity. To generalize the intended target to other relatable targets, this assay endpoint is annotated to the oxidoreductase intended target family, where the subfamily is quinone-acceptor.
# A total of 1060 chemcials from the ToxCast library were tested in eight-point concentration-response experiments. Cell culture and cytotoxicity assays were conducted at Thermo Fisher Scientific's Custom Services facility (Madison, WI). A single lot of human HepaRG cells (Thermo Fisher Scientific, Frederick, MD) was used for the cell culture experiments. 96-well format collagen type I coated plates of human HepaRG cells were prepared using established methods. Briefly, cryopreserved HepaRG cells were thawed, plated at a density of approximately 100,000 cells/well in HepaRG Thaw, Plate, and General Purpose media (HPRG770, Thermo Fisher Scientific), and incubated for 48 hours. 0.5% DMSO was selected as vehicle control to balance the requisite need of DMSO in HepaRG cultures to maintain differentiation (for example, baseline metabolism, proportions of hepatocytes vs. cholangiocytes), while enabling further hepatic receptor pathway activation (for example, PXR and CAR) in response to chemical exposure. 48 hours after plating, the culture medium was replaced with HepaRG Serum-Free Incudtion Media. Cells were exposed to each test chemical in duplicate and maintained in CO2 incubators for another 48 hours. Chemical plates were thawed to room temperature and 200x concentrations of treatment groups were prepared. 8-point conentration-reponse curves were made with the highest exposure at 100 uM, followed by half-log dilutions, all in 0.5% DMSO. Each test plate contained variouse controls, induction positive controls (1mM phenobarbital), cytotoxicity positive controls ([…] aflatoxin B1), vehicle controls (0.5% DMSO), and total lysis controls (0.5% DMSO). Cell morphology images were taken using an Essen IncuCyte FLR automated microscope, with six 96-well plates imaged in about 24 minutes. Images were captured and exported and JPEG files. Spent culture media was transfered to black-well plates for the LDH assay, and remaining media was sorted at -80 C for later use. Cells were treated with RLT buffer and frozen until shipped for gene expression analysis. Total RNA was isolated from the cell suspension in 75 uL of Buffer RLT (Qiagen, Germantown, MD 20874) by Quintiles/Expression Analysis (Durham, NC) using a custom isolation procedure. Total RNA from each plate well was transferred to a preamplification plate. Fluidigm's 96.96 Dynamic ArrayTM (Fluidigm, Amsterdam, the Netherlands) technology was used for gene expression analyses by quantitative reverse transcription polymerase chain reaction (qRT-PCR, performed by Quintiles/Expression Analysis, Durham, NC)89. Standard TaqManTM Assays (Applied Biosystems/ThermoFisher Scientific, Foster City, CA) were used to assess the expression of 93 genes selected based on their selectivity and sensitivity to important hepatic receptors known to be modulated by environmental chemicals; importance in human hepatocyte functionality; and hepatotoxicity. […]
SMILES,outcome,AC50
O=C(O)c1cccc(C(=O)O)c1,inactive,
OC(Cn1cncn1)(Cn1cncn1)c1ccc(F)cc1F,inactive,
CCc1cccc(CC)c1N,inactive,
CC(C)CC(C)O (stereo not given),inactive,
CC1(C)C(=O)N(Cl)C(=O)N1Cl,inactive,
OC(CCl)CCl,inactive,
CCCCCCCCN(C)C,inactive,
CCn1nc(C)c2c1C(=O)NCC(c1ccc(O)cc1)=N2,inactive,
OCCNCCO,inactive,
CC(C)CCCCCCOC(=O)C1CCCCC1C(=O)OCCCCCCC(C)C (stereo not given),inactive,
O=S1(=O)CCCO1,inactive,
Cc1nccn1-c1ccc(Sc2cccc(C3(C(N)=O)CCOCC3)c2)cc1,,18.6 µM (active)
COCc1nnc(-c2ccc[n+]([O-])c2)n1-c1c(Cl)c(Cl)cc2[nH]c(=O)c(=O)[nH]c12,inactive,
CC(C)C(=O)Nc1ccc([N+](=O)[O-])c(C(F)(F)F)c1,,50 µM (active)
COS(C)(=O)=O,inactive,
OC[C@H]1O[C@@H]2O[C@H]3[C@H](O)[C@@H](O)[C@@H](O[C@H]4[C@H](O)[C@@H](O)[C@@H](O[C@H]5[C@H](O)[C@@H](O)[C@@H](O[C@H]6[C@H](O)[C@@H](O)[C@@H](O[C@H]7[C@H](O)[C@@H](O)[C@@H](O[C@H]1[C@H](O)[C@H]2O)O[C@@H]7CO)O[C@@H]6CO)O[C@@H]5CO)O[C@@H]4CO)O[C@@H]3CO,inactive,
Nc1ccn([C@@H]2O[C@H](CO)[C@@H](O)[C@@H]2O)c(=O)n1,inactive,
CCCc1ccccc1,inactive,
Cc1ccc(S(=O)(=O)NC(=O)NN2CCCCCC2)cc1,inactive,
c1ccc2c(c1)-c1cccc3c1c-2cc1ccccc13,inactive,

SMILES,outcome,AC50
O=C1CN(N=Cc2ccc([N+](=O)[O-])o2)C(=O)N1,inactive,
CCc1ccc(O)c(C(C)(C)C)c1,inactive,
Cc1ncc([C@@H](CCCCCCc2ccc3c(n2)NCCC3)CC(=O)O)cn1,inactive,
Cc1nc(-c2ccccn2)ncc1C(=O)Nn1cc(C)c2cc(F)ccc21,inactive,
CCOC(N)=O,inactive,
CCCC(CCC)C(=O)O,inactive,
C=CCc1cc(S(=O)(=O)c2ccc(O)c(CC=C)c2)ccc1O,inactive,
CCCCCCOC(=O)CC(CC(=O)OCCCCCC)(OC(=O)CCC)C(=O)OCCCCCC,inactive,
CCCCC(CC)C(=O)OCCOCCOCCOC(=O)C(CC)CCCC (stereo not given),inactive,
CC(C)c1nnc2ccc(-c3ocnc3-c3cc(F)ccc3F)cn12,inactive,
CNC(C)=O,inactive,
CCCCCCCCCC,inactive,
O=C(O)[C@H](O)[C@@H](O)C(=O)O,inactive,
NC(=O)N1c2ccccc2C=Cc2ccccc21,inactive,
C=CN1CCCC1=O,inactive,
CCN(CC)C(=S)SSC(=S)N(CC)CC,inactive,
COc1cc2c(c(OC)c1OC)-c1ccc(OC)c(=O)cc1[C@@H](NC(C)=O)CC2,,0.148 µM (active)
CCCCOC(=O)c1ccccc1,inactive,
CCCCCOC(C)=O,inactive,
NNC(=O)c1ccncc1,inactive,
